Rows were chosen to be rich in hits. Some 1% of all compounds tested hit in one or more screens of this group.
E-sel TNF inh = E-selectin induction blockers in HUVEC – imaging, immunofluorescence, high content, primary screen. 120,000 tested, 0.71% active. HUVEC TNFa-induced E-selectin immunofluorescence. inhibition, % at 2 µM;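 active = inhibition above the batch mean plus 3 SD, and confirmed as a hit on visual image review, cut at about 43% in these data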;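 note: 0% = TNF-stimulated DMSO wells and 100% = unstimulated control wells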
VCAM1 TNFa inh = inhibitors of TNFa-induced VCAM1 expression, primary screen, imaging, HUVEC, TNFa stimulus, immunofluorescence. HUVEC TNFa-induced VCAM-1 immunofluorescence, high-content imaging. AID 802, 2007. 95,000 tested, 0.48% active. inhibition, % at 2 µM;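 active = inhibition above the batch mean plus 3 SD, with images confirmed as a hit by eye, cut at about 37% in these data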;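 note: 0% = TNF-stimulated DMSO wells and 100% = unstimulated control wells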
HUVEC tox TNFa = cytotoxicity in TNFa-stimulated HUVEC, primary screen, cytotoxicity control for VCAM1 expression modulator project, imaging, Hoechst nuclei count | 93,000 tested, 0.17% active | cell count reduction, % at 2 µM | HUVEC TNFalpha-stimulated, Hoechst cell count;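 active = cell count reduction exceeding the screen mean by over 5 SD, scaled to untreated wells per plate, cut at about 78% in these data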;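 note: cells counted after 24 h of TNF alpha exposure following the 1 h pretreatment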
F-actin modifier = modifiers of F-actin cytoskeleton organization, primary screen, imaging, HUVEC, phalloidin staining, high-content imaging; HUVEC TNFa F-actin phalloidin imaging; inhibition, % at 2 µM; 91,000 tested, 0.18% active; AID 836, 2007;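 active = inhibition above the batch mean plus 3 SD and confirmed as a hit by visual image inspection, cut at about 30% in these data, passing the limit was not always enough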
* marks the source's active call; other numbers are inactive results; ? = inconclusive; . = no result shown.

SMILES	E-sel TNF inh	VCAM1 TNFa inh	HUVEC tox TNFa	F-actin modifier
COCCCNCC(O)C(F)(F)F (stereo unspecified)	-11	.	.	.
CCCn1c(SCC(=O)N2c3ccccc3Sc3ccccc32)nc2c1c(=O)n(C)c(=O)n2C	65*	1	-6	13
Cc1cccc(N2CCN(Cc3cn(C)nc3-c3ccccc3F)CC2)n1	-4	.	.	.
CCCCCOc1ccccc1C(=O)NCCC(=O)O	-12	12	14	-7
COc1cc(OC)c(S(=O)(=O)Nc2ccccc2N2CCOCC2)cc1NC(C)=O	1	.	.	.
O=C(c1cccc(C(F)(F)F)c1)N1CCCC1	-22	-18	-24	8
COc1ccccc1C(=O)Nc1ccc2c(c1)nc(CN1CCN(C(C)=O)CC1)n2C	21	90*	-10	6
COC(=O)c1ccc(-n2nnnc2SCC(=O)N2CCCCC2)cc1	.	?	100*	-14
COc1ccc(CCNC(=O)CSc2ccsc2[N+](=O)[O-])c(OC)c1	7	.	.	.
Cc1cc(C(=O)NN)c2cc(Br)ccc2n1	-10	56*	52	12
Cc1nonc1NC(=O)CSc1nc(C2CCCCC2)nc2ccccc12	8	24	0	83*
CN1C(=O)S/C(=C\c2ccccc2OCc2ccc(C(=O)O)cc2)C1=O	100*	.	.	.
COc1ccccc1N1C(=O)CCC1(C#N)c1ccc(Br)cc1 (stereo unspecified)	0	13	0	13
CCCOc1ccc(NC(=O)C(=O)NCCCn2ccnc2)cc1	78*	.	.	.
COC(=O)c1cc2ccsc2n1Cc1nc(-c2cccc(Cl)c2)oc1C	82*	-3	-17	4
COc1cccc(-n2nc(C#N)c(Cl)cc2=O)c1	98*	.	.	.
COc1ccc2[nH]c(=O)c(CN(C)C(=O)c3ccncc3)cc2c1	.	10	-19	22
CCOc1ccc(CN2CCCC(CNC(=O)c3ccc(F)cc3)C2)cc1CO (stereo unspecified)	-23	.	.	.
N#Cc1cc2c(nc1SCC(=O)N1CCCCC1)CCCCC2	-28	7	-18	-2
CCCCc1c(O)c2ccccc2[nH]c1=O	-4	20	-33	21
OCCCCNc1cccc2ccccc12	.	43*	-20	10
Cc1ccnc(NS(=O)(=O)c2ccc(NC(=O)c3c(-c4ccccc4Cl)noc3C)cc2)n1	-38	0	-17	4
Clc1ccc(C2=Nn3c(nnc3-c3cccnc3)SC2)s1	.	78*	72	-9
COc1cc([N+](=O)[O-])ccc1NC(=O)CN1CCN(C(=O)c2ccco2)CC1	-11	.	.	.
CCCC(=O)C1=C(O)C(C(=O)OC)C(C)(C)CC1=Nc1ccc(OC)cc1 (stereo unspecified)	-15	.	.	.
SMILES	E-sel TNF inh	VCAM1 TNFa inh	HUVEC tox TNFa	F-actin modifier
CCC(C)C1C(C#N)=C(N)Oc2n[nH]c(-c3ccccc3)c21 (stereo unspecified)	6	56*	29	-11
CCOC(=O)CS(=O)(=O)c1nc(-c2ccccc2)cc(C(F)(F)F)n1	67*	48	6	-2
CC1CC(=O)NN=C1c1ccc(N(C)C)c([N+](=O)[O-])c1 (stereo unspecified)	-19	35	19	-36
CCC(=O)NCC(c1ccco1)N1CCN(c2ccc(OC)cc2)CC1 (stereo unspecified)	39	.	.	.
O=c1c2ccccc2nc(/C=C/c2ccc([N+](=O)[O-])o2)n1CCCO	-64	58*	10	1
COCCCNC(=O)CN(Cc1ccc(Cl)cc1)S(C)(=O)=O	6	.	97*	-31
CCC(C)Oc1cccc(OCCCCN2C(=O)NC(C)(C)C2=O)c1 (stereo unspecified)	0	.	.	100*
CCOC(=O)c1cnc(-n2nc(C)cc2C)nc1NCc1ccccc1	.	92*	76	-49
Cc1ccc(CN2CCN(C3CCCC3)C(CCO)C2)s1 (stereo unspecified)	46	.	.	.
CC(C)Cn1c(-c2cccs2)nc2ccccc21	85*	-3	4	-8
Cc1ccc2[nH]c3c(c2c1)CCC3=O	3	50*	2	15
CCOC(=O)N1CCC(NC(=O)c2ccc(CS(=O)(=O)c3ccc(OC)cc3)o2)CC1	.	85*	-32	27
CCCCCCCCn1c2c(c(=N)c3ccccc31)CCC2	-27	.	.	.
Cc1cc(C)cc(NC(=O)NC2CCN(CC(=O)Nc3c(C)cc(C)cc3C)CC2)c1	.	14	2	-14
COc1nc(Nc2ccc([N+](=O)[O-])cc2)nc(NC2CCCCC2)n1	5	.	.	.
